Most compounds without a hit are left out; they make up all but 3.7% or so of the library.
Nrf2 activator: activators of Nrf2 (ARE) signaling; AREc32 ARE-luciferase reporter (MCF7-derived line), luminescence, 24 h; Potency, µM (doses to about 46.1 µM), without a hit: at the top dose activation, most hits filed as activators; 0.31% of 410,000 active; AID 624171; also: % of control where 0% means no effect; nearly all actives have a fitted effect of over 65% in size
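AREc32 cells carrying an ARE-driven firefly luciferase reporter were seeded at 1000 cells/well in OPTI-MEM with 5% FBS, then exposed to compound for 24 hr at 37 deg C. Luminescence was read with Steady-Glo after 30 min at RT.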
ELG1 DNA repair: inhibitors of ELG1-dependent DNA repair in HEK293T cells | HEK293T ELG1-luciferase reporter, luminescence, 16 h; DNA damage induced by 5-fluorouridine | Potency, µM (doses to about 46.1 µM), for the others: top-dose activity change, negative = inhibition, hits mostly inhibitors | 2.3% of 330,000 active | AID 504467; also: % is scaled to controls: 0 for no effect and ±100 for the full control effect; nearly all actives have a fitted effect of over 55% in size
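DMSO vehicle served as the neutral condition. Each well held 2,000 cells given 5-fluorouridine plus compound; after 16 hr at 37 °C/5% CO2, ONE-Glo was added and luciferase measured 30 min later.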
Nrf2 block: Nrf2 pathway inhibition. A549 ARE-Fluc reporter, luciferase luminescence, 18-24 h. Potency, µM (doses to about 46 µM), for inactives: at the top dose activity change, negative = inhibition, usual class: inhibitors. 2.1% of 360,000 active; also: % is scaled to controls: 0 for no effect and ±100 for the full control effect; nearly all actives have a fitted effect of over 60% in size
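Quantitative HTS in A549 cells stably bearing an antioxidant response element-firefly luciferase construct. Inhibition of Nrf2-driven transcription was scored by luminescence after 18-24 h of compound exposure at 37 °C.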
A549 tox-1: A549 cytotoxicity, counter-screen for Nrf2 inhibitors. 0.16% of 390,000 active. Potency, µM (top dose mostly 46 µM), without a hit: at the top dose activity change, negative = cytotoxicity, actives largely listed as inhibitors. AID 504648. A549 ARE-Fluc cells, CellTiter-Fluor viability, 18-24 h; also: % is scaled to controls: 0 for no effect and ±100 for the full control effect
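Cytotoxicity counterscreen: CellTiter-Fluor fluorescence was measured in A549 ARE_Fluc cells after 18-24 h of compound exposure in a concentration series. The subsequent BugLite luminescent read reports ARE-luciferase activity.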
FLuc counter 3: firefly luciferase inhibition, Nrf2 hit validation; shares compounds with Nrf2 block; purified firefly luciferase, luminescence inhibition; Potency, µM (doses to about 57.5 µM), without a hit: top-dose activity change, negative = inhibition, hits mostly inhibitors; 4% of 1,400 active; AID 720522; also: % is scaled to controls: 0 for no effect and ±100 for the full control effect; nearly all actives have a fitted effect of over 65% in size
A549 tox-2: counter-screen for Nrf2 inhibitors: cytotoxicity in A549 ARE cells | A549 ARE-Fluc cells, cytotoxicity counterscreen | Potency, µM (highest dose often 46.1 µM), inactives show top-dose activity change, negative = cytotoxicity, usual class: inhibitors | 2% of 1,400 active | shares compounds with Nrf2 block;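 also: cells exposed to compounds for 18 to 24 hours; % is scaled to controls: 0 for no effect and ±100 for the full control effect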
Nrf2 ARE inh: Nrf2 inhibition confirmed, A549 ARE-luciferase | shares compounds with Nrf2 block | A549 ARE-firefly luciferase reporter, luminescence | Potency, µM (highest dose often 46.1 µM), for inactives: at the highest dose activity change, negative = inhibition, most hits filed as inhibitors | 74% of 1,400 active | AID 720524; also: % is scaled to controls: 0 for no effect and ±100 for the full control effect; nearly all actives have a fitted effect of over 65% in size
ELG1 FLuc counter: luciferase inhibition in cell-free luciferin readout for ELG1 hits. shares compounds with ELG1 DNA repair. cell-free firefly luciferase luminescence counter-screen, ViewLux. Potency, µM (doses to about 46.1 µM), inactives show top-dose activity change, negative = inhibition, usual class: inhibitors. 3% of 350 active. AID 624247; also: % is scaled to controls: 0 for no effect and ±100 for the full control effect
ELG1 Luc conf: human ELG1 repair inhibition, luciferase-tagged ELG1 confirmation; HEK293T ELG1-luciferase levels, luminescence; cells co-treated with 5-fluorouridine; 68% of 670 active; Potency, µM (highest dose often 46.1 µM), inactives show top-dose activity change, negative = inhibition, most hits filed as inhibitors; shares compounds with ELG1 DNA repair; also: % is scaled to controls: 0 for no effect and ±100 for the full control effect; nearly all actives have a fitted effect of over 55% in size
Target sequence (Q96QE3 whole entry, looked up): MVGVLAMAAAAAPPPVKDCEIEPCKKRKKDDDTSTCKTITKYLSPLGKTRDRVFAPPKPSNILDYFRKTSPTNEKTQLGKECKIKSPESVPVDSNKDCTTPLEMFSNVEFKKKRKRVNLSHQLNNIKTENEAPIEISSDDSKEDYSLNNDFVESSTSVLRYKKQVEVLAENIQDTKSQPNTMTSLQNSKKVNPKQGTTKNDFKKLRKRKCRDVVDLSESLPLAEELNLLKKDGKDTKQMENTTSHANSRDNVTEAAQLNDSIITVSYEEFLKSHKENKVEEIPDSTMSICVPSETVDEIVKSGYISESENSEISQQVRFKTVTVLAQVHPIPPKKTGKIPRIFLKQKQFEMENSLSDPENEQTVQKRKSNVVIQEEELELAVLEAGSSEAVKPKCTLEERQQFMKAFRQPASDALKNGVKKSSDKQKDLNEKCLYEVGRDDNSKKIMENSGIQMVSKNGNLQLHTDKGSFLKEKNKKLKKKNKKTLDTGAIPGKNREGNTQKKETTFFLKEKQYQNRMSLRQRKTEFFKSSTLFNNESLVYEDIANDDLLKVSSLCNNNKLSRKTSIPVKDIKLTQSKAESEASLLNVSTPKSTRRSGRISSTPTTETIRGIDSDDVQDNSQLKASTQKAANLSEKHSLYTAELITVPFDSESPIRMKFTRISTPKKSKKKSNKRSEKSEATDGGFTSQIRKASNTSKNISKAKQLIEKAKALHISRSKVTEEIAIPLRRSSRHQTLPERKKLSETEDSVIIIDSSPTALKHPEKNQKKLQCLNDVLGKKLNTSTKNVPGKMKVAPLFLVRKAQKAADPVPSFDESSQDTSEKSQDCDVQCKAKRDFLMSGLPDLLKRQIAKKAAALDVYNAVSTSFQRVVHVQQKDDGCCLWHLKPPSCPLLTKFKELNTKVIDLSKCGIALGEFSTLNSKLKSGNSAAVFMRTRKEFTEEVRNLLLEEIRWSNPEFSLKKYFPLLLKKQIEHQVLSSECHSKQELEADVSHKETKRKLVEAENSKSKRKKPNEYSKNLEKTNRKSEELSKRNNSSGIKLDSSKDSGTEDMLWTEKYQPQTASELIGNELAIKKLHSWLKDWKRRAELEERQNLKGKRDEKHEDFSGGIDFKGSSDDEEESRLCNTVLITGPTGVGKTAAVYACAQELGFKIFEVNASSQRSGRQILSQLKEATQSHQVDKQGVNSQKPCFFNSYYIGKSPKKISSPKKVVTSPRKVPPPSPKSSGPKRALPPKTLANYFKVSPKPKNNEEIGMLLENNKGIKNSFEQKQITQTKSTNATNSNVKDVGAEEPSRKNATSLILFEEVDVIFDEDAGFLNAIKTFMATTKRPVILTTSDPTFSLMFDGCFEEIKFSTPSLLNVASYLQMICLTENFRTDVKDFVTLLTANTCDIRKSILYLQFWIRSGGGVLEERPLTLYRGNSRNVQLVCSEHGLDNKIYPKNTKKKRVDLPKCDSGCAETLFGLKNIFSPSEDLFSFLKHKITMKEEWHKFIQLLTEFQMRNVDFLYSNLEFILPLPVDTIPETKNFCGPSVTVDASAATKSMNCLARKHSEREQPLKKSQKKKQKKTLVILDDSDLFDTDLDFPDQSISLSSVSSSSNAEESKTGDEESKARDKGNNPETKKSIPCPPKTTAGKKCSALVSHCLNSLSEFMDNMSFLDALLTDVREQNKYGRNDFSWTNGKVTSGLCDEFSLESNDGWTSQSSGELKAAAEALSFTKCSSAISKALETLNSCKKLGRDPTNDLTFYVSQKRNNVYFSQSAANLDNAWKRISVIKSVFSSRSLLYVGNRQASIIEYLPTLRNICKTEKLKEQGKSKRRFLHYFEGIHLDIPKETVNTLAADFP
ELG1 MMS Luc: MMS-stimulated human ELG1 repair inhibition, confirmed. shares compounds with ELG1 DNA repair. HEK293T luciferase-tagged ELG1 level, MMS stimulated. Potency, µM (titrated, usually from 46.1 µM), inactives show top-dose activity change, negative = inhibition, most hits filed as inhibitors. 53% of 670 active. AID 624249; also: % is scaled to controls: 0 for no effect and ±100 for the full control effect; nearly all actives have a fitted effect of over 60% in size
ELG1 5FU viab: confirmation of ELG1 repair inhibitors: viability with 5FU | 670 tested, under 10 active | Potency, µM (top dose mostly 46.1 µM), inactives show top-dose activity change, negative = viability loss, actives largely listed as cytotoxic | shares compounds with ELG1 DNA repair | cell viability with 5-FU, ELG1-dependent repair;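 also: ELG1-luc HEK293T cells cotreated with 5-fluorouridine at 10 µM final; viability measured 16 h after compound addition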
ELG1 MMS viab: confirmation of ELG1 repair inhibitors: viability with MMS | shares compounds with ELG1 DNA repair | Cell viability with MMS, ELG1-dependent DNA repair | Potency, µM (top dose mostly 46.1 µM), for inactives: at the top dose activity change, negative = viability loss, actives largely listed as cytotoxic | 33% of 670 active | AID 624251;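 also: ELG1-luc HEK293T cells co-treated with 10 µM MMS; viability read 16 h after compound addition; % is scaled to controls: 0 for no effect and ±100 for the full control effect; nearly all actives have a fitted effect of over 60% in size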
Cell viab unstim: affects unstimulated cell viability, ELG1 hit counter-screen; shares compounds with ELG1 DNA repair; 8% of 900 active; AID 624252; Potency, µM (top dose mostly 45.9 µM), for the others: top-dose activity change, negative = loss of viability, actives largely listed as cytotoxic; cell viability counter-screen, unstimulated, luminescence;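 also: compound exposure lasted 16 hours before reading; % is scaled to controls: 0 for no effect and ±100 for the full control effect; nearly all actives have a fitted effect of over 55% in size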
FLuc enzyme: firefly luciferase inhibition counter-screen. shares compounds with ELG1 DNA repair. 10% of 350 active. Potency, µM (highest dose often 57.5 µM), for inactives: top-dose activity, negative = inhibition, hits mostly inhibitors. purified firefly luciferase, luminescence counter-screen; also: % is scaled to controls: 0 for no effect and ±100 for the full control effect
Active calls of the source: *; ? = inconclusive; · = not tested or not shown. Calls follow the shape of the dose curve; as a rule, active = well fitted curve in the direction sought with a large enough effect; inconclusive = small, poorly fitted or top-dose-only effect, or another doubt; inactive = no such curve, though single readings can be large; an effect the other way counts as inactive or inconclusive. Potency is read from the fitted curve at half-maximal effect.

SMILES	Nrf2 activator	ELG1 DNA repair	Nrf2 block	A549 tox-1	FLuc counter 3	A549 tox-2	Nrf2 ARE inh	ELG1 Luc conf	ELG1 MMS Luc	ELG1 5FU viab	ELG1 MMS viab	Cell viab unstim	others
COc1ccc(-c2noc(CCCCC(=O)N3CCN(c4cc(C)ccc4C)CC3)n2)cc1	-0.9%	?	3.66µM*	-21.9%	-21.2%	-9.1%	7.31µM*	?	1.25µM*	-3.6%	1.12µM*	14.1µM*
O=C(NCC(O)c1ccccc1)c1ccc(Cl)c(S(=O)(=O)N2CCCC2)c1 (configuration not stated)	2.7%	?	-27.8%	-1.9%	·	·	·	·	·	·	·	·
O=C(Nc1nnc(-c2ccccc2Cl)o1)c1ccc(S(=O)(=O)N2CCCCCC2)cc1	-2.0%	1µM*	?	-15.5%	-9.5%	?	20.6µM*	?	?	-0.8%	-9.7%	?	ELG1 FLuc counter=8.7%;FLuc enzyme=-2.7%
Cc1nc2nc(C)c(CCC(=O)NCc3ccccc3)c(C)n2n1	-0.2%	·	6.0%	-8.1%	·	·	·	·	·	·	·	·
Cn1nc(-c2ccc(OCC(=O)Nc3ccccc3)cc2)c2ccccc2c1=O	1.0%	?	?	-2.8%	·	·	·	·	·	·	·	·
ICC[n+]1csc2ccccc21	·	·	·	·	·	·	·	·	·	·	·	-1.2%
COc1ccc(CCNc2ncnc3sccc23)cc1OC	0.7%	0.291µM*	0.581µM*	-6.2%	-19.7%	1.3%	0.517µM*	?	0.281µM*	-0.2%	0.397µM*	?	ELG1 FLuc counter=11.6%;FLuc enzyme=-9.6%
Cc1ccc2c(c1)S/C(=C/c1ccc[n+](CCO)c1)N2C	5.4%	2.91µM*	1.16µM*	-17.0%	1.7%	-20.5%	5.8µM*	1.5%	8.88µM*	-13.9%	8.88µM*	?
CCN(CC)C(=O)C1CCCN(c2ncnc3c2cnn3-c2cccc(C)c2)C1 (configuration not stated)	0.4%	?	-14.9%	-4.9%	·	·	·	·	·	·	·	·

Screening results (PubChem)
